Calls of active or inactive are those of the source. The calls were made as follows: active = hit-call score of the fitted dose curve at least 0.9, where 1 is the maximum; inactive = score below 0.9.

A short description of assay [1]: ATG_NFI_CIS: Attagene CIS-FACTORIAL HepG2 Assay for human Nuclear Factor I (NFI) (AID 2282989). As to conditions: HepG2 cis-regulatory reporter, NFI response element transcription; actives raise or lower the signal. In a few lines: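 Transient MRTU transfection of HepG2 → 24 h chemical dosing → total RNA, oligo(dT) RT → PCR, 6-FAM primer extension, HpaI cut → capillary electrophoresis. Endpoint fitted bidirectionally relative to DMSO.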

The target of assay [2] is Myc proto-oncogene protein (Homo sapiens) (UniProt P01106). The assay can be described thus: ATG_Myc_CIS: Attagene CIS-FACTORIAL HepG2 Assay for human Myelocytomatosis (Myc) Proto-Oncogene Transcription Factor (AID 2282990). As to conditions: HepG2, Attagene cis-reporter transcription factor activity; actives raise or lower the signal. In a few lines:
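Fluorescence intensity of reporter-specific cDNA fragments, separated by capillary electrophoresis, gives the signal. Transfected HepG2 cells carrying cis-promoter reporter constructs are incubated with compound for 24 h; DMSO serves as baseline.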

Assay [3] is described as follows: ATG_NF_kB_CIS: Attagene CIS-FACTORIAL HepG2 Assay for human Nuclear Factor Kappa B (NF-kB) (AID 2282991). As to conditions: HepG2 Attagene cis-factorial NF-kB reporter mRNA; actives raise or lower the signal. In a few lines: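 Endogenous transcription factor activity in HepG2 was captured via cis-regulated reporter constructs; after 24 h dosing, reporter mRNA was reverse-transcribed, amplified, fluorescently labelled and sized by capillary electrophoresis, with activity fitted bidirectionally relative to DMSO.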

Assay [4] in a line: ATG_NRF2_ARE_CIS: Attagene CIS-FACTORIAL HepG2 Assay for human Nuclear Factor Erythroid 2 Related Factor 2 (NFR2) response to Antioxidant Response Elements (ARE) (AID 2282992).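 As to AC50: reporter mRNA level measured by RT-PCR and capillary electrophoresis fluorescence.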 As to conditions: HepG2 Attagene ARE/NRF2 reporter, transcription factor activity; actives raise or lower the signal. In a few lines:
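Endogenous transcription factor activity in human liver HepG2 cells is tracked via a cis-element-driven reporter within a multiplexed set. mRNA induction is read by RT-PCR and capillary electrophoresis after 24 h, with DMSO as baseline.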

Assay [5] is described as follows: ATG_Oct_MLP_CIS: Attagene CIS-FACTORIAL HepG2 Assay for human Octamer-Binding Transcription Factor (Oct) (AID 2282993). As to conditions: HepG2 Attagene cis-factorial Oct reporter, mRNA; actives raise or lower the signal. The gist of the method:
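Transient MRTU transfection of HepG2 → 24 h compound treatment → RNA isolation, reverse transcription, PCR → 6-FAM primer extension, HpaI digest → capillary electrophoresis. Activity fitted both directions against DMSO.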

In assay [6] the target is Cellular tumor antigen p53 (Homo sapiens) (UniProt P04637). The assay can be described thus: ATG_p53_CIS: Attagene CIS-FACTORIAL HepG2 Assay for human p53 Transcription Factor (AID 2282994). As to conditions: HepG2 p53 cis-element reporter, Attagene mRNA; actives raise or lower the signal. The gist of the method:
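Steps: transfect HepG2 with multiplexed cis reporter constructs; dose chemicals 24 h; extract RNA, reverse-transcribe, PCR-amplify reporter sequences; FAM-label, HpaI-digest, resolve fragments by CE. Activity fitted both directions relative to DMSO.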

Assay [7] is described as follows: BSK_3C_TissueFactor: BioMAP Diversity Plus: 3C Assay for Tissue Factor Biomarker Activity (AID 2282997). As to conditions: BioMAP 3C HUVEC, tissue factor biomarker readout; actives raise or lower the signal. In a few lines: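 HUVEC, 3C system, 24 h post-dose; Tissue Factor by ELISA; bidirectional fit vs DMSO baseline.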
The nature of assay [8]: BSK_3C_VCAM1: BioMAP Diversity Plus: 3C Assay for Vascular cell adhesion molecule 1 (VCAM1) Biomarker Activity (AID 2282999). As to conditions: BioMAP 3C HUVEC, VCAM1 ELISA, cytokine-stimulated; actives raise or lower the signal. In a few lines:
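HUVEC primary cells, 24 h compound exposure; VCAM-1 by ELISA; gain/loss of signal fitted bidirectionally vs DMSO baseline.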
Background: In an ELISA, binding on a coated surface is turned into a signal by an enzyme label.

The nature of assay [9]: BSK_4H_Eotaxin3: BioMAP Diversity Plus: 4H Assay for Eotaxin 3 Biomarker Activity (AID 2283000).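 As to outcome: CCL26 protein level quantified by ELISA in parallel with SRB cytotoxicity check.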 As to conditions: primary human endothelial cells (HUVEC); actives raise or lower the signal. The gist of the method: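 Readout is Eotaxin-3 (CCL26) level by ELISA in primary human umbilical vein endothelial cells harvested 24 h after chemical exposure; activity fitted in both directions against DMSO control.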

Assay [10] can be described thus: BSK_3C_uPAR: BioMAP Diversity Plus: 3C Assay for Urokinase-type plasminogen activator receptor (uPAR) Biomarker Activity (AID 2282998). As to conditions: BioMAP 3C HUVEC, uPAR biomarker ELISA; actives raise or lower the signal. The gist of the method:
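ELISA readout of uPAR on human vascular endothelium (umbilical vein primary cells), taken 24 h after chemical dosing. Increases and decreases are both fitted relative to DMSO vehicle.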

Myc proto-oncogene protein (Homo sapiens), sequence (P01106 whole entry, looked up, the tested form may be a part): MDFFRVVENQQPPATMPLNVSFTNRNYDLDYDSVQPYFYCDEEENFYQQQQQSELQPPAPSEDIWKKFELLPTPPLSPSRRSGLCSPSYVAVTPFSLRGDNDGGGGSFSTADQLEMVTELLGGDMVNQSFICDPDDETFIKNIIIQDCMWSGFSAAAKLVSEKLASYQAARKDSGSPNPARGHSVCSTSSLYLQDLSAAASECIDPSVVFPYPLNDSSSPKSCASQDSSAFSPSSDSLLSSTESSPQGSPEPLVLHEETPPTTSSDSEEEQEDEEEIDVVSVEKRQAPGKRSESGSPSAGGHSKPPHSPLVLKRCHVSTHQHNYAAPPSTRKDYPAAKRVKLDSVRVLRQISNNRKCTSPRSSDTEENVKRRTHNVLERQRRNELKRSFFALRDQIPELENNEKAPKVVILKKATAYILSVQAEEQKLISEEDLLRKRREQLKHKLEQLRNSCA
Cellular tumor antigen p53 (Homo sapiens), sequence (P04637 whole entry, looked up, the tested form may be a part): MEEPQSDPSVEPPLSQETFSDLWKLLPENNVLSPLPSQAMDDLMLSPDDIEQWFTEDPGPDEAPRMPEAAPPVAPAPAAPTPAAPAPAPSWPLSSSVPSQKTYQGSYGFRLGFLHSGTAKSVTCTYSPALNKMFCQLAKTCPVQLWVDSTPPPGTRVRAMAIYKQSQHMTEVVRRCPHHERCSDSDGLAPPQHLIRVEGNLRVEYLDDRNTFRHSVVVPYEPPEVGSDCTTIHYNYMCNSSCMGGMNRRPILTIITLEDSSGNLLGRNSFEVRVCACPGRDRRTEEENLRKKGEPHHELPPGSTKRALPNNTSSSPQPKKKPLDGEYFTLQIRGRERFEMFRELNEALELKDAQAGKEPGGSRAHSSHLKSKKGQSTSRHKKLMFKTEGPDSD

Turning to `N#CC(Br)(Br)C(N)=O`, the result in assay [1], in assay [2], in assay [5], in assay [6], in assay [7] and in assay [8] was inactive. Moreover, the outcome in [9] was inactive. In addition, the results for the AC50 in assay [3] and in assay [4] were 157 µM (active) and 100 µM (active), respectively.
On to `C1=Cc2cccc3cccc1c23`, for which the call in assay [1], in assay [2], in [3], in assay [4], in assay [5] and in assay [6] was inactive. Moreover, the outcome in assay [7], in assay [10], in assay [8] and in [9] was inactive.
Turning to `Oc1ccccc1Cl`, the result in assay [1], in [2], in [3], in assay [5], in assay [6] and in [7] was inactive. In addition, the result in [10], in assay [8] and in assay [9] was inactive. For the same compound, the AC50 in [4] is 52 µM (active).
With `CCC(C)c1ccc(O)cc1` (configuration not stated), the compound was called inactive in assay [1], in [2], in assay [6], in assay [7], in assay [10] and in assay [8]. Also, the outcome in assay [9] was inactive. Further, the AC50 was 100 µM (active) in [3], 67.3 µM (active) in [4] and 67.9 µM (active) in [5].
In the case of `Cn1cc(-c2ccccc2)c(=O)c(-c2cccc(C(F)(F)F)c2)c1`, the outcome in [1], in assay [2], in assay [5], in assay [6], in assay [7] and in assay [10] was inactive. Moreover, the result in assay [8] and in [9] was inactive. For the same compound, the values for the AC50 in assay [3] and in assay [4] were 100 µM (active) and 44.2 µM (active), respectively.
Take `Nc1ccc([N+](=O)[O-])cc1`: the outcome in [1], in [2], in [3], in assay [4], in [5] and in assay [6] was inactive. Besides, the result in assay [7], in assay [10], in [8] and in assay [9] was inactive.
Turning to `CCN(CC)N=O`, the call in [1], in [2], in assay [3], in assay [4], in assay [5] and in assay [6] was inactive. Moreover, the outcome in assay [7], in assay [10], in assay [8] and in [9] was inactive.
For `O=Cc1ccco1`, the call in assay [1], in [2], in assay [3], in assay [4], in [5] and in [6] was inactive. Also, the result in [7], in assay [8] and in assay [9] was inactive.
For the compound `CCN(CC)CCO`, the outcome in assay [1], in assay [2], in [3], in assay [4], in assay [5] and in assay [6] was inactive. The outcome in assay [8] and in assay [9] was inactive.
In the case of `CCCCCOC(=O)c1ccccc1C(=O)OCCCCC`, the compound was called inactive in assay [1], in assay [2], in assay [3] and in assay [6]. The concentration at half-maximal activity (AC50) in assay [4] is 56.4 µM (active); in assay [5], 161 µM (active); in [8], 20 µM (active); in assay [9], 20 µM (active).
As for `C=CCc1ccc2c(c1)OCO2`, the compound was classed as inactive in [1], in assay [2], in [3], in assay [4], in assay [5] and in assay [6]. Besides, the outcome in [7], in [8] and in assay [9] was inactive.
Consider `Oc1ccc2ccc3cccc4ccc1c2c34`, for which the outcome in [1], in assay [2], in assay [3], in [4], in assay [5] and in assay [6] was inactive. The results for the AC50 in assay [7], in assay [8] and in assay [9] were 32.6 µM (active), 35.4 µM (active) and 28.6 µM (active), respectively.
On to `[O-][Cl+]O`, for which the call in assay [1], in assay [2], in assay [3], in [4], in assay [5] and in [6] was inactive. Besides, the outcome in [10], in assay [8] and in [9] was inactive.
On to `Cc1cc(N=Nc2ccccc2C)ccc1N`, for which the outcome in assay [1], in assay [2], in [3], in assay [6] and in [8] was inactive. In addition, the AC50 in [4] is 7.21 µM (active); in assay [5], 20.4 µM (active); in [9] it was 14.2 µM (active).
As for `CC(C)(OOC(C)(C)c1ccccc1)c1ccccc1`, the AC50 in assay [1] is 59.1 µM (active); in assay [2] it was 77.6 µM (active); in [4], 29.1 µM (active); in [5] it was 59.6 µM (active); in assay [8] it was 27.7 µM (active); in [9], 29.9 µM (active). Also, the compound was called inactive in assay [3] and in assay [6].
For `Nc1ccc(Oc2ccc(N)cc2)cc1`, the outcome in [1], in [2], in assay [3], in assay [4], in assay [5] and in assay [6] was inactive. Also, the outcome in assay [8] and in assay [9] was inactive.
`CC(C)N(Cc1ccccc1)C(=O)C(C)(C)C`: the compound was called inactive in [1], in assay [2], in assay [3], in assay [4], in assay [5] and in assay [6]. The result in assay [10], in assay [8] and in assay [9] was inactive.
For `OCCCBr`, the call in assay [1], in assay [2], in assay [3], in assay [4], in [5] and in assay [6] was inactive. Besides, the result in [7], in [8] and in assay [9] was inactive.
With `CCCCOC(=O)c1ccccc1C(=O)OCc1ccccc1`, the compound was classed as inactive in assay [1], in [2], in assay [3], in assay [5], in assay [6] and in assay [8]. Also, the outcome in [9] was inactive. Also, the AC50 in assay [4] was 48.3 µM (active).
For `CCCCC(CC)COC(=O)c1ccc(C(=O)OCC(CC)CCCC)c(C(=O)OCC(CC)CCCC)c1` (configuration not stated), the call in assay [1], in assay [2], in [3], in assay [4], in assay [5] and in assay [6] was inactive. In addition, the outcome in [10], in assay [8] and in [9] was inactive.
On to `Cc1ccc(N=C=O)cc1N=C=O`, for which the compound was classed as inactive in [1], in [2], in [3], in assay [4], in assay [5] and in [6]. Further, the result in [8] and in assay [9] was inactive.
For `ClC1=C(Cl)C2(Cl)C3C(Cl)C=CC3C1(Cl)C2(Cl)Cl` (configuration not stated), the AC50 in assay [1] is 186 µM (active); in [2] it was 100 µM (active); in [3] it was 100 µM (active); in assay [5] it was 149 µM (active); in assay [6], 100 µM (active); in assay [10], 29.3 µM (active). Besides, the results for the AC50 in [8] and in assay [9] were 30.8 µM (active) and 29.9 µM (active), respectively. Moreover, the compound was called inactive in assay [4].

What is called AC50 is the concentration at which the activity in the assay is half-maximal.

These data come from PubChem BioAssay (EPA / NIEHS).
